More than one record can exist for a structure, and the calls need not agree. Calls of active or inactive are those of the source. The calls were made as follows: active = hit-call score of the fitted dose curve at least 0.9, where 1 is the maximum; inactive = score below 0.9.

The nature of this assay: CEETOX_H295R_OHPROG: CeeTox H295R High-throughput Steroidogenesis Assay for OH-Progesterone (OHPROG) (AID 2283435). The following applies: actives raise or lower the signal. The procedure:
CEETOX_H295R is a cell-based, multiplexed-readout assay that uses H295R, a human adrenal gland cell line, with measurements taken at 48 hours after chemical dosing in a 96-well plate.CEETOX_H295R_OHPROG is one of 23 assay component(s) measured or calculated from the CEETOX_H295R assay. It is designed to make measurements of hormone induction, a form of inducible reporter, as detected with absorbance signals by HPLC-MS-MS technology.Data from the assay component CEETOX_H295R_OHPROG was analyzed into 1 assay endpoint. This assay endpoint, CEETOX_H295R_OHPROG, was analyzed with bidirectional fitting relative to DMSO as the negative control and baseline of activity. Using a type of inducible reporter, gain or loss-of-signal activity using HPLC-MS-MS was used to understand synthesis of 17alpha-hydroxyprogesterone in H295R cell line at 48hr of chemical exposure. To generalize the intended target to other relatable targets, this assay endpoint is annotated to the steroid hormone intended target family, where the subfamily is progestagens.
Cell culture and media preparation procedures were conducted in accordance with OECD Test No. 456 guidelines, with minor modifications. H295R cells (ATCC CRL-2128) were expanded for 5 passages and frozen in batches in liquid nitrogen. Prior to the steroidogenesis assay, H295R cells were thawed and passed at least 4 times. The maximum passage was 10. Cells were maintained in a 1:1 mixture of DMEM/F12 supplemented with 5ml/L ITS+ Premix (BD Bioscience) and 12.5 ml/L Nu-Serum (BD Bioscience). After seeding cells into 96-well plates at 50-60% confluency, cells were allowed to adhere overnight. Prior to chemical testing, culture medium was replaced with 175 uL medium containing 10 uM forskolin to stimulate steroidogenesis for 48 hours. Following prestimulation, forskolin medium was replaced with medium containing test chemical solubilized in DMSO (ensuring a final concentration of 0.1% DMSO). Test chemicals were incubated for 48 hours, then the medium was removed and split into 2 vials containing approximately 75uL each, and stored at -80 C prior to hormone analysis. For steroid quantification, media samples were shipped to OpAns, LLC (Durham, NC) on dry ice, and samples were thawed to room temperature prior to liquid-liquid extraction. Steroid hormones were extracted from media samples using methyl tertbutyl ether (MTBE). An extra derivatization with dansyl chloride was included for estrogen (estrone and estradiol) detection only. Steroid hormones were separated by HPLC, eluted using a reverse phase C18 gradient with electrospray positive ionization, followed by quantification by tandem mass spectrometry (MS/MS). Data were acquired on a MassHunter Workstation Acquisition version B03.01 (Agilent Technologies, Inc.) and processed using MassHunter Quantitative Analysis for QQQ. Accuracy was determined for each hormone analyte from 3 standards to determine upper and lower limits of quantification (ULOQ and LLOQ, respectively) using a 7-point standard curve. Precision and accuracy of the extraction and quantification methods were calculated as the percent relative standard deviation (%RSD) of the spiked standards and percent spiked standard recovered, respectively. […] Test medium was removed following chemical exposure, and cell viability was evaluated in the same wells by MTT. MTT procedures were as follows: after removal of test medium, 500 uL of 0.5 mg/ml of 3-[4,5-dimethylthiazol-2-y]2,5-diphenyltetrazoliumbromide solution was added to the cells. Following a 4-hour incubation at 37 C and 5% CO2 to allow formazan-crystal formation, the MTT solution was removed and blue formazan salt crystals were solubilized using 500uL anhydrous isopropanol with shaking for 20 minutes. Absorbance was read at 570 and 650nm using a Packard Fusion microplate reader. Background correction of absorbance units was used to determine percent change relative to controls. […]
In the case of `N#CC(CCc1ccc(Cl)cc1)(Cn1cncn1)c1ccccc1` (configuration not stated), the AC50 is 0.36 µM (active).
Take `CCOC(=O)C(Cl)Cc1cc(-n2nc(C)n(C(F)F)c2=O)c(F)cc1Cl` (configuration not stated): the AC50 was 50 µM (active).
Turning to `CCON=C(CC)C1=C(O)CC(c2c(C)cc(C)cc2C)CC1=O` (configuration not stated), the compound was classed as inactive.
Regarding `COc1nc(NC(C)C)nc(NC(C)C)n1`, the result was inactive.
`Cc1cc(Cl)ccc1OCC(=O)O`: the call was inactive.
For `CNC(=S)S`, the outcome was inactive.
As for `CCCCNC(=O)n1c(NC(=O)OC)nc2ccccc21`, the compound was classed as inactive.
For the compound `CC(C)Oc1cc(-n2nc(C(C)(C)C)oc2=O)c(Cl)cc1Cl`, the compound was called inactive.
For `CCCC1COC(Cn2cncn2)(c2ccc(Cl)cc2Cl)O1` (configuration not stated), the result was inactive.
As for `Oc1ccccc1-c1ccccc1`, the AC50 was 71.8 µM (active) and the result was inactive.
With `Cc1c(F)c(F)c(COC(=O)C2C(/C=C(\Cl)C(F)(F)F)C2(C)C)c(F)c1F` (configuration not stated), the outcome was inactive.
In the case of `CON(C)C(=O)Nc1ccc(Cl)c(Cl)c1`, the outcome was inactive.
As to `CCOP(=S)(OCC)SCn1c(=O)oc2cc(Cl)ccc21`, the outcome was inactive.
`CCOC(=O)CC(SP(=S)(OC)OC)C(=O)OCC` (configuration not stated): the AC50 is 25.8 µM (active).
On to `CCNc1nc(Cl)nc(NCC)n1`, for which the compound was called inactive.
As for `C=CC1(C)OC(=O)N(c2cc(Cl)cc(Cl)c2)C1=O` (configuration not stated), the AC50 was 22.6 µM (active).
As for `CC1COC(Cn2cncn2)(c2ccc(Oc3ccc(Cl)cc3)cc2Cl)O1` (configuration not stated), the AC50 is 0.5 µM (active).
Take `CCNc1nc(Cl)nc(NC(C)C)n1`: the compound was classed as inactive.
For the compound `C=CCC1=C(C)C(OC(=O)C2C(C=C(C)C)C2(C)C)CC1=O` (configuration not stated), the call was inactive.
With `CC1=C(C(=O)Nc2ccccc2)SCCO1`, the compound was called inactive.
The same measure, in the same setting: to `CCOc1cc(Oc2ccc(C(F)(F)F)cc2Cl)ccc1[N+](=O)[O-]` belongs “inactive”.

A word on the AC50: it is the midpoint of the concentration-response curve, whichever way the signal moves.
